# Results reported in PubChem BioAssay (EPA / NIEHS).
# Calls of active or inactive are those of the source. How the source made its calls: active means hit-call score of the fitted dose curve at least 0.9, where 1 is the maximum; inactive means score below 0.9.
# Assays:
# Settings in all cases: mRNA level, 48 h; actives raise or lower the signal
# [1] = read-out: Cytochrome P450 7A1 (Homo sapiens) (UniProt P22680); assay: LTEA_HepaRG_CYP7A1: Life Technologies and Expression Analysis (LTEA) Assay for Cytochrome P450 7A1 (CYP7A1) using HepaRG (AID 2283496)
# Procedure, shortened: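 HepaRG cells plated 48 h, then switched to serum-free induction medium and exposed in duplicate for 48 h to 8-point half-log series from 100 uM in 0.5% DMSO. CYP7A1 mRNA by qRT-PCR (TaqMan), normalized to ACTB/GAPDH/POLR2A; bidirectional fit versus DMSO.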
# [2] = read-out: Glutathione S-Transferase (GSTA2), GSTA2 (gene 2939); assay: LTEA_HepaRG_GSTA2: Life Technologies and Expression Analysis (LTEA) Assay for Glutathione S-Transferase (GSTA2) using HepaRG (AID 2283497)
# Procedure, shortened: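 HepaRG, 48 h dosing, 8-pt half-log CRC from 100 uM, 0.5% DMSO vehicle, n=2; RNA → Fluidigm TaqMan qRT-PCR; GSTA2 vs ACTB/GAPDH/POLR2A; gain/loss fit vs DMSO.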
# [3] = read-out: Glutamate-cysteine ligase catalytic (GCLC), GCLC (gene 2729); assay: LTEA_HepaRG_GCLC: Life Technologies and Expression Analysis (LTEA) Assay for Glutamate-cysteine ligase catalytic (GCLC) using HepaRG (AID 2283498)
# Procedure, shortened: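 Read-out is GCLC transcript level by Fluidigm-based TaqMan qRT-PCR, normalized to three housekeeping genes and fitted in both directions relative to 0.5% DMSO. Human HepaRG cells received chemicals for 48 h, up to 100 uM.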
# [4] = read-out: growth arrest and DNA damage 45 (GADD45G), GADD45G (gene 10912); assay: LTEA_HepaRG_GADD45G: Life Technologies and Expression Analysis (LTEA) Assay for growth arrest and DNA damage 45 (GADD45G) using HepaRG (AID 2283499)
# Procedure, shortened: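 Human hepatic HepaRG line treated 48 h with chemicals (eight concentrations, half-log steps from 100 uM); transcript induction or repression of GADD45G scored by qRT-PCR versus DMSO vehicle.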
# [5] = read-out: Glutamate-cysteine ligase regulatory (GCLM), GCLM (gene 2730); assay: LTEA_HepaRG_GCLM: Life Technologies and Expression Analysis (LTEA) Assay for Glutamate-cysteine ligase regulatory (GCLM) using HepaRG (AID 2283500)
# Procedure, shortened: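 Cells were plated, cultured 48 h, switched to serum-free induction medium, then dosed in duplicate for 48 h at eight half-log concentrations up to 100 uM. RNA was then profiled by qRT-PCR; gain or loss versus DMSO was fitted.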
# [6] = read-out: Glutathione S-transferase M3 (GSTM3), GSTM3 (gene 2947); assay: LTEA_HepaRG_GSTM3: Life Technologies and Expression Analysis (LTEA) Assay for Glutathione S-transferase M3 (GSTM3) using HepaRG (AID 2283501)
# Procedure, shortened: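 Changes in GSTM3 expression, an oxidative-stress marker, were scored by bidirectional curve fitting against 0.5% DMSO vehicle. Human HepaRG cultures received chemicals for 48 h in duplicate, highest concentration 100 uM with half-log dilutions.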
# [7] = read-out: Heat shock 70 kDa protein 1 (HSPA1A), gene 3303; assay: LTEA_HepaRG_HSPA1A: Life Technologies and Expression Analysis (LTEA) Assay for Heat shock 70 kDa protein 1 (HSPA1A) using HepaRG (AID 2283502)
# Procedure, shortened: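 Readout is HSPA1A transcript level by microfluidic qRT-PCR, normalized to three housekeeping genes and analysed for gain or loss of signal relative to 0.5% DMSO. Human HepaRG cultures received test chemicals for 48 h at up to 100 uM.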
# [8] = read-out: 3-Hydroxy-3-Methylglutaryl-CoA Synthase 2 (HMGCS2), HMGCS2 (gene 3158); assay: LTEA_HepaRG_HMGCS2: Life Technologies and Expression Analysis (LTEA) Assay for 3-Hydroxy-3-Methylglutaryl-CoA Synthase 2 (HMGCS2) using HepaRG (AID 2283504)
# Procedure, shortened: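 Expression of HMGCS2 in human HepaRG liver cells is measured by qRT-PCR 48 h after dosing (highest 100 uM, half-log series, 0.5% DMSO). Values come from bidirectional concentration-response fitting with DMSO as baseline.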
# [9] = read-out: HGF (gene 3082); assay: LTEA_HepaRG_HGF: Life Technologies and Expression Analysis (LTEA) Assay for Hepatocyte Growth Facto (HGF) using HepaRG (AID 2283505)
# Procedure, shortened: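 Gain or loss of HGF mRNA in human HepaRG liver cells after 48 h chemical exposure; eight concentrations up to 100 uM with 0.5% DMSO vehicle, quantified by TaqMan qRT-PCR.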
# [10] = read-out: Insulin Like Growth Factor 1 (IGF1), IGF1 (gene 3479); assay: LTEA_HepaRG_IGF1: Life Technologies and Expression Analysis (LTEA) Assay for Insulin Like Growth Factor 1 (IGF1) using HepaRG (AID 2283506)
# Procedure, shortened: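 HepaRG, plated 48 h, then switched to serum-free induction media; test chemical 8-pt half-log from 100 uM (0.5% DMSO), duplicate, 48 h. Lysis in RLT, TaqMan qRT-PCR, norm. ACTB/GAPDH/POLR2A. Bidirectional fit vs DMSO.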
# [11] = read-out: Intercellular Adhesion Molecule 1 (ICAM1), ICAM1 (gene 3383); assay: LTEA_HepaRG_ICAM1: Life Technologies and Expression Analysis (LTEA) Assay for Intercellular Adhesion Molecule 1 (ICAM1) using HepaRG (AID 2283507)
# Procedure, shortened: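 Gain or loss of transcript in HepaRG hepatic cells is quantified by qRT-PCR after 48 h chemical exposure (up to 100 uM, half-log steps), with DMSO as baseline.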
# [12] = read-out: Interleukin 6 (IL6), IL6 (gene 3569); assay: LTEA_HepaRG_IL6: Life Technologies and Expression Analysis (LTEA) Assay for Interleukin 6 (IL6) using HepaRG (AID 2283509)
# Procedure, shortened: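 HepaRG, ~100,000 cells/well, 48 h pre-culture; serum-free induction medium; cmpd 8-pt half-log from 100 uM, 0.5% DMSO, duplicate, 48 h. Lysis in RLT, TaqMan qRT-PCR; gain or loss vs DMSO.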
# [13] = read-out: Interleukin 6 Receptor (IL6R), IL6R (gene 3570); assay: LTEA_HepaRG_IL6R: Life Technologies and Expression Analysis (LTEA) Assay for Interleukin 6 Receptor (IL6R) using HepaRG (AID 2283510)
# Procedure, shortened: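 Readout is IL6R transcript level by TaqMan qRT-PCR, normalized to three housekeeping genes and fitted bidirectionally against 0.5% DMSO controls. Human HepaRG cells received chemicals for 48 h in serum-free induction medium, highest concentration 100 uM.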
# [14] = read-out: Potassium channel subfamily K member 1 (KCNK1), KCNK1 (gene 3775); assay: LTEA_HepaRG_KCNK1: Life Technologies and Expression Analysis (LTEA) Assay for Potassium channel subfamily K member 1 (KCNK1) using HepaRG (AID 2283511)
# Procedure, shortened: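 Gain or loss of KCNK1 mRNA is the read-out, quantified by qRT-PCR against three housekeeping genes after 48 h chemical treatment of human HepaRG liver cells. Concentrations ran from 100 uM downward in half-log steps, vehicle 0.5% DMSO.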
# [15] = read-out: Keratin 19 (KRT19), KRT19 (gene 3880); assay: LTEA_HepaRG_KRT19: Life Technologies and Expression Analysis (LTEA) Assay for Keratin 19 (KRT19) using HepaRG (AID 2283512)
# Procedure, shortened: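 Gene-expression endpoint in the human liver line HepaRG after 48 h exposure to up to 100 uM test chemical with 0.5% DMSO vehicle; KRT19 mRNA by qRT-PCR, analyzed bidirectionally versus DMSO.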
# [16] = read-out: Lipase C (LIPC), LIPC (gene 3990); assay: LTEA_HepaRG_LIPC: Life Technologies and Expression Analysis (LTEA) Assay for Lipase C (LIPC) using HepaRG (AID 2283514)
# Procedure, shortened: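 Read-out is LIPC transcript level by TaqMan qRT-PCR, normalized to three housekeeping genes, after 48 h chemical treatment of human HepaRG liver cells. Curves span eight concentrations topping at 100 uM; activity in either direction scored relative to 0.5% DMSO.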
# [17] = read-out: Lipoprotein lipase (LPL), LPL (gene 4023); assay: LTEA_HepaRG_LPL: Life Technologies and Expression Analysis (LTEA) Assay for Lipoprotein lipase (LPL) using HepaRG (AID 2283515)
# Procedure, shortened: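 Read-out is LPL transcript level by qRT-PCR, normalized to three housekeeping genes and fitted bidirectionally against the DMSO control. Human HepaRG cells received chemicals for 48 h at up to 100 uM.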
# [18] = read-out: Hypoxia-inducible factor 1-alpha (Homo sapiens) (UniProt Q16665); assay: LTEA_HepaRG_HIF1A: Life Technologies and Expression Analysis (LTEA) Assay for Hypoxia-inducible factor 1 (HIF1A) Trancription factor using HepaRG (AID 2283503)
# Procedure, shortened: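 Differentiated HepaRG cells in serum-free induction medium exposed 48 h, in duplicate, to 8-point half-log series from 100 uM in 0.5% DMSO. HIF1A mRNA measured by TaqMan qRT-PCR, normalized to ACTB/GAPDH/POLR2A, fitted bidirectionally versus DMSO.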
# [19] = read-out: Insulin-like growth factor-binding protein 1 (IGFBP1), IGFBP1 (gene 3484); assay: LTEA_HepaRG_IGFBP1: Life Technologies and Expression Analysis (LTEA) Assay for Insulin-like growth factor-binding protein 1 (IGFBP1) using HepaRG (AID 2283508)
# Procedure, shortened: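 mRNA induction or loss was quantified by qRT-PCR after 48 h chemical exposure of human HepaRG cells, with 0.5% DMSO as vehicle and baseline. Concentration-response over eight points up to 100 uM.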
# [20] = read-out: JUN Transcription Factor, JUN (gene 3725); assay: LTEA_HepaRG_JUN: Life Technologies and Expression Analysis (LTEA) Assay for JUN Transcription Factor using HepaRG (AID 2283513)
# Procedure, shortened: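 Cells plated 48 h, medium switched to serum-free induction medium, then dosed 48 h (100 uM top, half-log dilutions, 0.5% DMSO). RNA isolated; JUN measured by qRT-PCR against three housekeeping genes; gain or loss fitted relative to DMSO.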
# Sequence of Hypoxia-inducible factor 1-alpha (Homo sapiens) (Q16665 whole entry, looked up): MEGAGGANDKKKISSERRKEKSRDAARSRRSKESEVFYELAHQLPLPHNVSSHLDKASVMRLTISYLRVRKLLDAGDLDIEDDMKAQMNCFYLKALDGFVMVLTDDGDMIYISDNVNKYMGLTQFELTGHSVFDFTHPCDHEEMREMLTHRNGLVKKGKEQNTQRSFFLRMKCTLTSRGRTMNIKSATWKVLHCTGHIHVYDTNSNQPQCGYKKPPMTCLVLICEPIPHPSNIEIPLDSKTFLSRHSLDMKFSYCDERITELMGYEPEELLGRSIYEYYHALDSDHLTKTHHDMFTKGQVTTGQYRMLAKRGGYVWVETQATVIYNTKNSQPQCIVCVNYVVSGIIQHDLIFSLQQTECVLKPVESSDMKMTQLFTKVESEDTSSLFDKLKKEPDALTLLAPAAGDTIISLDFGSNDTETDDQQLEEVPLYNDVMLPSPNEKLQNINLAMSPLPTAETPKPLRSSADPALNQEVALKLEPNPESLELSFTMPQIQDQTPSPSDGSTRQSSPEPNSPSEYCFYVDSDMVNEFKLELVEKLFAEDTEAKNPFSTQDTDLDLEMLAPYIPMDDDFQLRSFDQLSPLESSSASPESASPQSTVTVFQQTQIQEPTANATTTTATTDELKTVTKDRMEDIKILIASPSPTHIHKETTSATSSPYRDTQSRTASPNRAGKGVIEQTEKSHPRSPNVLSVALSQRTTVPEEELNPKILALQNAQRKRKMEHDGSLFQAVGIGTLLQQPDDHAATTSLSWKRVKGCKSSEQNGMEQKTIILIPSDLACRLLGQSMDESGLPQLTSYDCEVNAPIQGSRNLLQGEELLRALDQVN
compound,measurement,setting,value
CN(C)C(=O)Nc1ccc(Cl)cc1,outcome,[1],inactive
same,outcome,[2],inactive
same,outcome,[3],inactive
same,outcome,[4],inactive
same,outcome,[5],inactive
same,outcome,[6],inactive
same,outcome,[7],inactive
same,outcome,[8],inactive
same,outcome,[9],inactive
same,outcome,[10],inactive
same,outcome,[11],inactive
same,outcome,[12],inactive
same,outcome,[13],inactive
same,outcome,[14],inactive
same,outcome,[15],inactive
same,outcome,[16],inactive
same,outcome,[17],inactive
Oc1ccc2ccc3cccc4ccc1c2c34,AC50,[1],50 µM (active)
same,outcome,[2],inactive
same,outcome,[3],inactive
same,outcome,[4],inactive
same,outcome,[5],inactive
same,outcome,[6],inactive
same,outcome,[7],inactive
same,outcome,[8],inactive
same,outcome,[9],inactive
same,outcome,[10],inactive
same,outcome,[11],inactive
same,outcome,[12],inactive
same,outcome,[13],inactive
same,outcome,[14],inactive
same,AC50,[15],8.53 µM (active)
same,outcome,[16],inactive
same,outcome,[17],inactive
CC(O)CCO (stereo unspecified),outcome,[1],inactive
same,outcome,[2],inactive
same,outcome,[3],inactive
same,outcome,[4],inactive
same,outcome,[5],inactive
same,outcome,[6],inactive
same,outcome,[18],inactive
same,outcome,[8],inactive
same,outcome,[9],inactive
same,outcome,[10],inactive
same,outcome,[11],inactive
same,outcome,[19],inactive
same,outcome,[12],inactive
same,outcome,[13],inactive
same,outcome,[14],inactive
same,outcome,[15],inactive
same,outcome,[20],inactive
same,outcome,[16],inactive
same,outcome,[17],inactive
O=C(Oc1ccc(Br)cc1)N1CCN2CCC1CC2,outcome,[1],inactive
same,outcome,[2],inactive
same,outcome,[3],inactive
same,outcome,[4],inactive
same,outcome,[5],inactive
same,outcome,[6],inactive
same,outcome,[18],inactive
same,outcome,[8],inactive
same,outcome,[9],inactive
same,outcome,[10],inactive
same,outcome,[11],inactive
same,outcome,[19],inactive
same,outcome,[12],inactive
same,outcome,[13],inactive
same,outcome,[14],inactive
same,outcome,[15],inactive
same,outcome,[20],inactive
same,outcome,[16],inactive
same,AC50,[17],74.4 µM (active)
O=[N+]([O-])C(Br)(CO)CO,outcome,[1],inactive
same,outcome,[2],inactive
same,outcome,[3],inactive
same,outcome,[4],inactive
same,outcome,[5],inactive
same,outcome,[6],inactive
same,outcome,[18],inactive
same,outcome,[8],inactive
same,outcome,[9],inactive
same,outcome,[10],inactive
same,outcome,[11],inactive
same,outcome,[12],inactive
same,outcome,[13],inactive
same,outcome,[14],inactive
same,outcome,[15],inactive
same,outcome,[20],inactive
same,outcome,[16],inactive
same,outcome,[17],inactive
CC(C)N(Cc1ccccc1)C(=O)C(C)(C)C,outcome,[1],inactive
same,outcome,[2],inactive
same,outcome,[3],inactive
same,outcome,[4],inactive
same,outcome,[5],inactive
same,outcome,[6],inactive
same,outcome,[7],inactive
same,outcome,[8],inactive
same,outcome,[9],inactive
same,AC50,[10],25.6 µM (active)
same,outcome,[11],inactive
same,outcome,[12],inactive
same,outcome,[13],inactive
same,outcome,[14],inactive
same,outcome,[15],inactive
same,outcome,[16],inactive
same,outcome,[17],inactive
[As]#[In],outcome,[1],inactive
same,outcome,[2],inactive
same,outcome,[3],inactive
same,outcome,[4],inactive
same,outcome,[5],inactive
same,outcome,[6],inactive
same,outcome,[18],inactive
same,outcome,[8],inactive
same,outcome,[9],inactive
same,outcome,[10],inactive
same,outcome,[11],inactive
same,outcome,[19],inactive
same,outcome,[12],inactive
same,outcome,[13],inactive
same,outcome,[14],inactive
same,outcome,[15],inactive
same,outcome,[20],inactive
same,outcome,[16],inactive
same,outcome,[17],inactive
